The source of these data is PubChem BioAssay AID686978 (National Center for Advancing Translational Sciences (NCATS), 2013).

SMILES strings stand for the structures. Among all 420,000 compounds or so, about 64,000 (15%) were called active. About 27% were inconclusive and are not listed. Only a sample is shown. Unmarked numbers belong to inactive results. Calls come from the whole dose curve; as a rule, active = well fitted inhibition curve with a large enough effect; inconclusive = small, poorly fitted or top-dose-only effect; inactive = flat fitted curve, though single readings scatter.
% is set by controls: 0 for no effect and ±100 for the full control effect; potency is the fitted concentration of half-maximal effect.

This assay in a line: qHTS for Inhibitors of human tyrosyl-DNA phosphodiesterase 1 (TDP1): qHTS in cells in absence of CPT. Note: nearly all actives have a fitted effect of over 55% in size. The note with it: DT40 Tdp1-/- hTDP1 cells, no CPT, ATP luminescence, 48 h; activity change, negative = growth inhibition: at 46.2 µM (top of the series). From the text: Human tyrosyl-DNA phosphodiesterase 1 (TDP1) is a novel repair gene, and we propose to use it as a new target for anticancer drug development. TDP1 is not an essential protein, but under treatment with topoisomerase I poison (camptothecin: CPT), TDP1 works as a critical factor for cell survival. To directly identify novel TDP1 inhibitors active in a cellular environment, we have knocked-out the Tdp1 gene in chicken DT40 cells (Tdp1-/-) and generated a complemented counterpart cells that contains a stable transfection of the human TDP1 gene (Tdp1-/-;hTDP1 cells). For the primary screen, Tdp1-/-;hTDP1 cells will be exposed to small molecules in the presence or absence of CPT, and their growth kinetics will be evaluated after 48 hours by measuring ATP activity. […] The hit compounds will then be evaluated in the presence or absence of CPT using Tdp1-/- cells. […] In tertiary assays, biochemical gel-based assays will be used to assess whether the hit compounds specifically target TDP1.
To this end, we have screened this cell line against the MLSMR in two primary screens. In one screen we add CPT and in the other we screen in the absence of CPT; this AID represents the screen where CPT was absent.
NIH Chemical Genomics Center [NCGC]
NIH Molecular Libraries Probe Centers Network [MLPCN]
Assay Submitter (PI): Yves Pommier, NCI
DT40-hTDP1 cells without 20 nM Camptothecin (add 20 microL of DMSO in 1 L of cell culture medium) were dispensed at 400 cells/5microL/well in tissue culture treated 1536-well white wall/solid bottom assay plates (Greiner Bio-One North America, NC, U.S.A.) using a Multidrop Combi 8 channel dispenser (Thermo Fisher, Waltham, MA, USA). 23 nL compounds and controls were transferred using the pin tool (Kalypsys, San Diego, CA, USA) to the assay plates. The assay plates were then incubated at 37 masculineC for a minimum 48 hr. Three microL of Cell Titer Glo solution was added to the plates and incubated at RT in dark for 30 min. Luminescence was read using ViewLux (Perkin Elmer) with 1 sec exposure slow speed, high gain and 2x binning.
With `O=C(c1cn(-c2ccccc2)nc1-c1cc2ccccc2oc1=O)N1CCOCC1`, the “activity change, negative = growth inhibition” value is -18.8%.

As to `COc1ccc(-c2nnc(-c3ccc4ccccc4c3)o2)cc1`, the “activity change, negative = growth inhibition” value was -22%.

For the compound `Cc1ccc(CNC(=O)CCNS(=O)(=O)c2cccc3nonc23)cc1`, the “activity change, negative = growth inhibition” value was -8.67%.

With `O=C(COc1ccc2c(c1)CCC2)N1CCN(c2ccc(F)cc2)CC1`, the “activity change, negative = growth inhibition” value is -6.49%.

As for `COCCNc1nc(N)c([N+](=O)[O-])c(N2CCCCCC2)n1`, the “activity change, negative = growth inhibition” value was -19.5%.

Consider `N#Cc1ccc(CSc2nnc3ccccn23)cc1`, for which the “activity change, negative = growth inhibition” value is -2.49%.

Take `N#C/C(=C(/O)COC(=O)COc1ccc(Cl)cc1)c1nc2ccccc2[nH]1`: the Potency is 4.61 µM (active).

Turning to `CNS(=O)(=O)c1cccc(C(=O)OCC(=O)N2c3ccccc3NC(=O)C2(C)C)c1`, the “activity change, negative = growth inhibition” value was -12.8%.

Turning to `Cc1cccc(C2c3c(n(C)c(=O)n(C)c3=O)N=C3c4ccccc4C(=O)C32)c1` (centres undefined), the “activity change, negative = growth inhibition” value was -57.1%.

As for `COc1ccc(O)c(C(=O)c2cnc3onc(C(C)C)c3c2)c1`, the “activity change, negative = growth inhibition” value is -25.8%.

Turning to `CC1CCCC(C)N1/N=C/c1ccccc1OC(F)F` (centres undefined), the “activity change, negative = growth inhibition” value was -23.5%.

As for `Cc1ccc(NC(=O)C(c2ccccc2)N2CCN(C(=O)c3ccco3)CC2)cc1` (centres undefined), the “activity change, negative = growth inhibition” value was 12.8%.

`CCN(c1ccccc1)S(=O)(=O)c1cc2c(cc1C)n(C)c(=O)c(=O)n2C`: the “activity change, negative = growth inhibition” value is -14.4%.

Regarding `CCOc1ccc(NC(=O)CSc2c3c(nc4ccccc24)CCCC3)cc1`, the Potency is 16.4 µM (active).

Take `CCOc1ccccc1NS(=O)(=O)c1c[nH]c(C(=O)OC)c1`: the “activity change, negative = growth inhibition” value is -29.1%.

Regarding `CCc1nnc(NC(=O)CSc2nc3ccccc3c(=O)n2CCCOC)s1`, the “activity change, negative = growth inhibition” value is -14.5%.

With `C=CCC[C@@H](Cc1ccc(F)cc1)C(=O)OC[C@H](Cc1c[nH]c2ccccc12)NC(=O)[C@@H](CC=C)CC(=O)N(CCO)Cc1ccccc1`, the Potency is 16.4 µM (active).

Turning to `O=C(Cc1ccc(NC(=O)C2CCCN(C(=O)C3CCCCC3)C2)cc1)Nc1cccc(C(=O)N2CCCCC2)c1` (centres undefined), the “activity change, negative = growth inhibition” value was -20.7%.

For `O=C(CCCl)Nc1ccc(S(=O)(=O)NCc2ccco2)cc1`, the “activity change, negative = growth inhibition” value is -4.87%.

In the case of `C=CCNC(=O)COC(=O)CNC(=O)c1cc(Cl)cc([N+](=O)[O-])c1`, the “activity change, negative = growth inhibition” value was 2.59%.

For the compound `COc1ccc(C)cc1NC(=O)Nc1ccccc1SC`, the “activity change, negative = growth inhibition” value was -14%.

On to `COc1cccc(OC)c1CN(C)C(=O)c1cnccc1C(F)(F)F`, for which the “activity change, negative = growth inhibition” value is -0.155%.

On to `CC1CCc2c(sc(NC(=O)c3ccc(Cn4cc(Br)cn4)o3)c2C(N)=O)C1` (centres undefined), for which the “activity change, negative = growth inhibition” value is -20.8%.

Take `CCc1ccc(-n2c(SCc3cc(=O)n4cc(Br)ccc4n3)nc3[nH]ncc3c2=O)cc1`: the Potency is 20.6 µM (active).

Take `O=C(OCC(=O)N1CCc2ccccc21)c1ccc([N+](=O)[O-])cc1`: the Potency is 29.1 µM (active).

As to `Cc1[nH]c2ccccc2c1-c1ccc(Cl)nn1`, the “activity change, negative = growth inhibition” value was 13.8%.

As to `CCCNC(=O)N1CCC(c2ccc3c(c2)OCO3)CC1`, the “activity change, negative = growth inhibition” value is 5.53%.

For `Cc1ccc2nc(COc3cccc(NC(=O)c4ccccc4Cl)c3)cc(=O)n2c1`, the “activity change, negative = growth inhibition” value was -18.2%.

For `COC(=O)c1cccc(N(C(=O)CNC(=O)c2cccs2)C(C(=O)NCC2CCCO2)c2ccc(OC)c(OC)c2)c1` (centres undefined), the “activity change, negative = growth inhibition” value is -19.2%.

Take `Cc1ccc(OCc2cc(C(=O)N(C)CCn3ccnc3C)no2)cc1C`: the “activity change, negative = growth inhibition” value was -29.8%.

In the case of `COc1ccccc1NC(=O)CCSc1nnc(-c2ccc(O)cc2)o1`, the “activity change, negative = growth inhibition” value is -19.5%.

For the compound `O=C(Nc1ccc(Cl)c(Cl)c1)N1CC=C(c2ccccc2)CC1`, the Potency was 20.6 µM (active).

Take `O=C(NCC(F)(F)F)Nc1nnc(C(F)(F)F)s1`: the “activity change, negative = growth inhibition” value was -29.8%.

As for `NC(=O)CN1CCCC1c1ccc2c(c1)OCCO2` (centres undefined), the “activity change, negative = growth inhibition” value was -8.83%.

Turning to `COc1ccc(-c2onc(C)c2C)cc1S(=O)(=O)NCC1CCN(Cc2cccc(F)c2)CC1`, the Potency was 25.9 µM (active).

For `COc1ccc2c(C)cc(SCC(=O)NCC3CCCO3)nc2c1` (centres undefined), the “activity change, negative = growth inhibition” value was 1.68%.

On to `CCCc1c(C(=O)O)cnn1-c1ccc(Cl)cc1`, for which the “activity change, negative = growth inhibition” value was -21.2%.

On to `O=[n+]1c2c(n([O-])c3cc(Br)ccc31)CCC2`, for which the “activity change, negative = growth inhibition” value was -2.65%.

Consider `CN(CC(=O)Nc1ccccc1Cl)C(=O)c1ccccc1SCC(=O)N1CCCC1`, for which the “activity change, negative = growth inhibition” value is -16.5%.

`COc1cc(NS(=O)(=O)c2ccc(N/C=C(\C=O)c3nc4cc(Cl)ccc4o3)cc2)nc(OC)n1`: the “activity change, negative = growth inhibition” value is -5.39%.

As for `CC1=C(C(N)=O)C(c2ccc(Br)cc2)n2ncnc2N1` (centres undefined), the “activity change, negative = growth inhibition” value is -12.6%.

For the compound `CC(C)[C@@H]1NC(=O)c2cc([N+](=O)[O-])cc(I)c2NCCC[C@@H](C(=O)NC(CC(=O)O)C(N)=O)NC(=O)[C@H](CO)NC1=O` (some centres undefined), the “activity change, negative = growth inhibition” value is 5.19%.

Consider `Cc1c(C(=O)N(C)C)sc2c1c(=O)n(-c1ccc(F)cc1)c(=O)n2CC(=O)N(C)c1ccccc1`, for which the “activity change, negative = growth inhibition” value was -0.482%.

With `CCC(C)NC(=O)c1nn(C)c(=O)c2ccccc12` (centres undefined), the “activity change, negative = growth inhibition” value is -8.51%.

As for `Cc1ccc(CC2S/C(=C(/C#N)C(=O)N3CCOCC3)N(c3ccccc3)C2=O)cc1` (centres undefined), the “activity change, negative = growth inhibition” value is -17.2%.

In the case of `CN(C(=O)CN1CCN(c2cc(-c3ccc(OCc4ccccc4)cc3)ncn2)CC1)c1ccccc1`, the Potency is 18.4 µM (active).

On to `CC(=O)NC1C(Oc2ccc(C=O)cc2)OC(COC(C)=O)C(OC(C)=O)C1OC(C)=O` (centres undefined), for which the “activity change, negative = growth inhibition” value is 10.4%.

`O=C(CC(=O)N/N=C\c1ccc(F)cc1)NCCc1ccccc1`: the “activity change, negative = growth inhibition” value is -3.12%.

Take `CC(C)(C)c1ccc(C(CC(=O)O)NS(=O)(=O)Cc2ccccc2)cc1` (centres undefined): the “activity change, negative = growth inhibition” value is 12.1%.

For `CC(C)S(=O)(=O)c1oc(-c2ccc(F)cc2)nc1S(=O)(=O)c1ccc(F)cc1`, the Potency was 0.326 µM (active).

On to `CCOc1cccc(C(=O)Nc2nnc(-c3cccs3)s2)c1`, for which the “activity change, negative = growth inhibition” value was -17.9%.

In the case of `O=C(O)CCn1c(Cc2ccccc2)nc2ccccc21`, the “activity change, negative = growth inhibition” value was 4.29%.

As to `COc1ccc(-n2nnnc2CNC(=O)c2ccc3ccccc3c2)cc1`, the “activity change, negative = growth inhibition” value was -26.4%.

For `Cc1cc([N+](=O)[O-])ccc1NS(=O)(=O)c1ccccc1`, the Potency is 23.1 µM (active).
